Data reported in PubChem BioAssay (Tox21).
Results filed as inconclusive are left out. Active and inactive are the calls of the source. Unless noted, calls come from the whole dose curve; as a rule, active = well fitted curve in the direction sought with a large enough effect in the repeat runs; inconclusive = weak or mixed curves; inactive = no such curve, though single readings can be large; an effect the other way counts as inactive or inconclusive.

Tests used:
[1] = qHTS assay to identify small molecule agonists of the peroxisome proliferator-activated receptor delta (PPARd) signaling pathway - cell viability counter screen (AID 743211); note: % is set by controls: 0 for no effect and ±100 for the full control effect; nearly all actives have a fitted effect of over 55% in size
Summary of the method: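 PPARd-bla HEK293H cells (3000/well) were pre-incubated 5 h at 37 C, then exposed to compound for 17 h at 37 C. After 2 h with LiveBLAzer substrate, CellTiter-Glo was added to the same wells; luminescence read after 30 min at room temperature.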

[2] = qHTS assay to identify small molecule antagonists of the peroxisome proliferator-activated receptor delta (PPARd) signaling pathway - cell viability counter screen (AID 743213); note: % is set by controls: 0 for no effect and ±100 for the full control effect; nearly all actives have a fitted effect of over 50% in size
Summary of the method: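 PPARd-bla HEK293H cells (3000/well) got compound plus 300 nM L165041 agonist for 17 h at 37 C. Viability in the same wells came from CellTiter-Glo luminescence after 30 min at room temperature.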

[3] = qHTS assay to identify small molecule agonists of the farnesoid-X-receptor (FXR) signaling pathway - cell viability counter screen (AID 743218); note: % is set by controls: 0 for no effect and ±100 for the full control effect; nearly all actives have a fitted effect of over 45% in size
Summary of the method: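 In GeneBLAzer FXR-UAS-bla HEK 293T cells, compounds act for 16 h at 37 C. Cell viability is then scored in the reporter wells by CellTiter-Glo, 30 min at RT, luminescence.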

[4] = qHTS assay to identify small molecule antagonists of the farnesoid-X-receptor (FXR) signaling pathway - cell viability counter screen (AID 743221; active = well fitted cell-killing curve with a large enough effect in the repeat runs, not every such curve was filed as active; note: % is set by controls: 0 for no effect and ±100 for the full control effect; nearly all actives have a fitted effect of over 50% in size)
Summary of the method: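 GeneBLAzer FXR-UAS-bla HEK 293T cells, compound plus chenodeoxycholic acid (50 uM final), 16 h at 37 C. CellTiter-Glo added to the same wells after the beta-lactamase read; luminescence read after 30 min at room temperature as viability.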

[5] = qHTS assay to identify small molecule agonists of the vitamin D receptor (VDR) signaling pathway - cell viability counter screen (AID 743224); note: series mostly up to about 63 µM; % is set by controls: 0 for no effect and ±100 for the full control effect; nearly all actives have a fitted effect of over 50% in size
Summary of the method: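 VDR-bla cell line, quantitative HTS format; 16 h compound incubation (37C, 5% CO2); ATP-based CellTiter-Glo luminescence measured in the reporter assay wells.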

[6] = qHTS assay to identify small molecule antagonists of the vitamin D receptor (VDR) signaling pathway - cell viability counter screen (AID 743225); note: % is set by controls: 0 for no effect and ±100 for the full control effect; nearly all actives have a fitted effect of over 50% in size
Summary of the method: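 VDR-UAS-bla HEK 293T cells were plated and incubated 4 h at 37C, then dosed with compound plus 3 nM (final) 1-alpha,25-dihydroxyvitamin D3 for 16 h. After the 2 h beta-lactamase read, viability in the same wells was read as CellTiter-Glo luminescence after 30 min at room temperature.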

[7] = qHTS assay to identify small molecule agonists of the NFkB signaling pathway (AID 1159509; active = well fitted curve in the direction sought with a large enough effect in the signal ratio in the repeat runs, not every such curve was filed as active; the % refers to the signal ratio; note: series mostly up to about 61 µM; % is set by controls: 0 for no effect and ±100 for the full control effect)
Summary of the method: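 After overnight attachment, reporter cells received test compounds, DMSO or positive controls and were incubated 5 hr at 37 C. FRET substrate was then added for 1.5 hr at room temperature before dual-emission fluorescence reading.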

[8] = qHTS assay to identify small molecule agonists of the NFkB signaling pathway - cell viability counter screen (AID 1159515; calls by dose curve; note: series mostly up to about 61 µM; % is set by controls: 0 for no effect and ±100 for the full control effect; nearly all actives have a fitted effect of over 55% in size)
Summary of the method: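 Viability in NFkB-bla ME-180 cells was measured by CellTiter-Glo luminescence, 30 min room temperature, in wells already treated 5 hr with compounds and read for reporter FRET.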

[9] = qHTS assay to identify small molecule agonists of the endoplasmic reticulum stress response signaling pathway (AID 1159516; active = well fitted activation curve with a large enough effect in the signal ratio in the repeat runs, not every such curve was filed as active; the % refers to the signal ratio; note: % is set by controls: 0 for no effect and ±100 for the full control effect)
Summary of the method: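 ER stress element reporter (bla) in HeLa. 1,500 cells/well, overnight attachment; 5 hr compound; 2 hr RT substrate; dual-emission fluorescence.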

[10] = qHTS assay to identify small molecule antagonists of the retinoid-related orphan receptor gamma (ROR-gamma) signaling pathway - cell viability counter screen (AID 1159520)
Summary of the method: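 Tet-on ROR gamma CHO cells were given compounds for 2 hr, then doxycycline hyclate at 1 uM final, and incubated 16 hr at 37 C. Viability was measured as ATP content by CellTiter-Glo luminescence.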

[11] = qHTS assay to identify small molecule agonists of the AP-1 signaling pathway - cell viability counter screen (AID 1159525; calls by dose curve; note: nearly all actives have a fitted effect of over 55% in size)
Summary of the method: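 AP-1-bla ME-180 cells in Opti-MEM with 0.5% dialyzed FBS, compound exposure 5 h at 37 C in 15-point titration. Viability read in the same wells as ATP content by CellTiter-Glo luminescence, normalised to tetra-n-octylammonium bromide and DMSO controls.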

[12] = qHTS assay to identify small molecule agonists of the AP-1 signaling pathway (AID 1159526; calls by dose curve; note: % is set by controls: 0 for no effect and ±100 for the full control effect)
[13] = biological target: Bile acid receptor (Homo sapiens) (UniProt Q96RI1); test: qHTS assay to identify small molecule agonists of the farnesoid-X-receptor (FXR) signaling pathway (AID 743220; active = well fitted activation curve with a large enough effect in the signal ratio in the repeat runs, not every such curve was filed as active; the % refers to the signal ratio; note: % is set by controls: 0 for no effect and ±100 for the full control effect)
Sequence of Bile acid receptor (Homo sapiens) (Q96RI1 whole entry, looked up): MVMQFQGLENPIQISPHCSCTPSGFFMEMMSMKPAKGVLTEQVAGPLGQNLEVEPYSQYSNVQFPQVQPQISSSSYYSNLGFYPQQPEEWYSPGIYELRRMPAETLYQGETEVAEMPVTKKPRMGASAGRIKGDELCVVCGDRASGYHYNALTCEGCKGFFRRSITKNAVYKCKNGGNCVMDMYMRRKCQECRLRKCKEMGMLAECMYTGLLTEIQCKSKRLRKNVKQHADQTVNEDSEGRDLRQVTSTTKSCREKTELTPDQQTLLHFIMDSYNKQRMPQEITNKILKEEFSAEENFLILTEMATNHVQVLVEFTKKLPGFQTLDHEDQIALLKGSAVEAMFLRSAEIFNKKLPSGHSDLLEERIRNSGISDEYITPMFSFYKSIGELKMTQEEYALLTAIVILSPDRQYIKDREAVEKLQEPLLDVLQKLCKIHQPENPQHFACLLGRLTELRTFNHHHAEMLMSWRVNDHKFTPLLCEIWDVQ
Summary of the method: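 Beta-lactamase reporter under UAS control in GeneBLAzer FXR HEK 293T cells (5000/well) measured with LiveBLAzer FRET substrate after 2 h at room temperature. Compound exposure lasted 16 h at 37C.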

[14] = biological target: Vitamin D3 receptor (Homo sapiens) (UniProt P11473); test: qHTS assay to identify small molecule agonists of the vitamin D receptor (VDR) signaling pathway (AID 743222; calls by dose curve; note: % is set by controls: 0 for no effect and ±100 for the full control effect)
Sequence of Vitamin D3 receptor (Homo sapiens) (P11473 whole entry, looked up): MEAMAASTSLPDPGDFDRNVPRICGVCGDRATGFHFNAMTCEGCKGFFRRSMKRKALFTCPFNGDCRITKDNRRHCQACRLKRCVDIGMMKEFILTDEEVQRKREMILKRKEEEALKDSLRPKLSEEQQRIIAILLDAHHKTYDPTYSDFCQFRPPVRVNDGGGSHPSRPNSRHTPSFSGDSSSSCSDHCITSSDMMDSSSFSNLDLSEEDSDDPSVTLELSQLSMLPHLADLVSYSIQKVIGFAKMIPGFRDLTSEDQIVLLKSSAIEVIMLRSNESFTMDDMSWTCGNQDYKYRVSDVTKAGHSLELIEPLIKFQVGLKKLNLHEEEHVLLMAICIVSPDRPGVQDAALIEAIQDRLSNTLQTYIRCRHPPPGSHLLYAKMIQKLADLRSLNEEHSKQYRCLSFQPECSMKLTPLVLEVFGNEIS
Summary of the method: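 Agonist activity measured in VDR-bla reporter cells. Exposure 16 h, 37C, 5% CO2; detection by B/G FRET substrate, 2 h RT.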

[15] = biological target: Vitamin D3 receptor (Homo sapiens) (UniProt P11473); test: qHTS assay to identify small molecule antagonists of the vitamin D receptor (VDR) signaling pathway (AID 743223; active = well fitted inhibition curve with a large enough effect in the signal ratio in the repeat runs, not every such curve was filed as active; the % refers to the signal ratio; note: % is set by controls: 0 for no effect and ±100 for the full control effect)
Summary of the method: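 VDR-bla cells were treated with compound plus 3 nM final 1alpha,25-dihydroxyvitamin D3 for 16 h at 37C. Beta-lactamase reporter read by B/G FRET substrate fluorescence after 2 h at room temperature. qHTS format.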

[16] = qHTS assay to identify small molecule agonists of the endoplasmic reticulum stress response signaling pathway - cell viability counter screen (AID 1159517; calls by dose curve)
Summary of the method: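 Counter-screen wells were identical to the reporter wells. Cells were plated at 1,500 per well and dosed for 5 hr, then read for luminescence 30 min after CellTiter-Glo addition.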

[17] = biological target: Nuclear receptor ROR-gamma (Homo sapiens) (UniProt P51449); test: qHTS assay to identify small molecule antagonists of the retinoid-related orphan receptor gamma (ROR-gamma) signaling pathway (AID 1159521)
Summary of the method: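 Tet-on ROR-gamma CHO cells with ROR response element-luciferase reporter; compounds added 2 hr before 1 uM doxycycline induction, then 16 hr at 37 C. Antagonism scored as decreased ONE-Glo luminescence.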

[18] = biological target: Peroxisome proliferator-activated receptor delta (Homo sapiens) (UniProt Q03181); test: qHTS assay to identify small molecule agonists of the peroxisome proliferator-activated receptor delta (PPARd) signaling pathway (AID 743212; calls by dose curve; note: % is set by controls: 0 for no effect and ±100 for the full control effect)
Sequence of Peroxisome proliferator-activated receptor delta (Homo sapiens) (Q03181 whole entry, looked up): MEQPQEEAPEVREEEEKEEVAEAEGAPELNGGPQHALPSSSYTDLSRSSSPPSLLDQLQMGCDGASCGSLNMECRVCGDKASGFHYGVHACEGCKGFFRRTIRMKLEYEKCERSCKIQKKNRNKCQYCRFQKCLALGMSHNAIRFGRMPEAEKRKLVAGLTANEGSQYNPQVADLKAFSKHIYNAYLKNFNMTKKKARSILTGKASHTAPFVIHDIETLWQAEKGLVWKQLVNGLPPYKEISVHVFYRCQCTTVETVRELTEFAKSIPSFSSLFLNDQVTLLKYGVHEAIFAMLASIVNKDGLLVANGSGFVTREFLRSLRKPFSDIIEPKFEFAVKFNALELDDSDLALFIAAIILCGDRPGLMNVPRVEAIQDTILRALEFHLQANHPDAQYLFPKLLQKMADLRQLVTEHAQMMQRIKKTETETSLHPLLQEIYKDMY
Summary of the method: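 Quantitative high-throughput agonist screen in a HEK293H beta-lactamase reporter line under UAS control. Compounds in DMSO, at 37 C. Fluorescence read after 2 h with FRET substrate at room temperature.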

[19] = biological target: Peroxisome proliferator-activated receptor delta (Homo sapiens) (UniProt Q03181); test: qHTS assay to identify small molecule antagonists of the peroxisome proliferator-activated receptor delta (PPARd) signaling pathway (AID 743215; active = well fitted inhibition curve with a large enough effect in the signal ratio in the repeat runs, not every such curve was filed as active; the % refers to the signal ratio)
Summary of the method: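 Antagonist-mode beta-lactamase reporter screen: HEK293H cells with UAS-bla under PPARd control, stimulated by 300 nM L165041 (final) alongside test compound for 17 h at 37 C, then FRET fluorescence after 2 h substrate incubation.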

[20] = biological target: Bile acid receptor (Homo sapiens) (UniProt Q96RI1); test: qHTS assay to identify small molecule antagonists of the farnesoid-X-receptor (FXR) signaling pathway (AID 743217; active = well fitted inhibition curve with a large enough effect in the signal ratio in the repeat runs, not every such curve was filed as active; the % refers to the signal ratio; note: % is set by controls: 0 for no effect and ±100 for the full control effect)
Summary of the method: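 Beta-lactamase reporter under UAS control in HEK 293T cells; compound exposure 16 h at 37 °C in the presence of chenodeoxycholic acid (50 uM final); signal from B/G FRET substrate after 2 h at room temperature.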

CCCCC1CCC(=O)O1 (stereo not given)
inactive: Potency [1] | Potency [2] | Potency [3] | outcome [4] | Potency [5] | Potency [6] | outcome [7] | outcome [8] | outcome [9] | Potency [10] | outcome [11] | Potency [12]

C=CCc1cc(OC)c(O)c(C(=O)NCCO)c1
inactive: Potency [1] | Potency [2] | Potency [3] | outcome [13] | outcome [4] | outcome [14] | outcome [15] | Potency [5] | Potency [6] | outcome [7] | outcome [8] | outcome [16] | Potency [10] | Potency [17] | Potency [12]

CC/C=C\CCOC(=O)CCCCC
inactive: Potency [1] | outcome [18] | Potency [2] | outcome [19] | Potency [3] | outcome [4] | outcome [14] | Potency [5] | outcome [7] | outcome [8] | outcome [16] | Potency [10] | outcome [11] | Potency [12]

CC(=O)OC(C)OC(C)=O
inactive: Potency [1] | outcome [18] | Potency [2] | outcome [19] | outcome [20] | Potency [3] | outcome [13] | outcome [4] | outcome [14] | outcome [15] | Potency [5] | Potency [6] | outcome [7] | outcome [8] | outcome [16] | Potency [10] | outcome [11] | Potency [12]

CC(=O)O[C@H]1CC[C@@]2(C)C(=CC[C@@H]3[C@@H]2CC[C@]2(C)C(C(C)=O)=CC[C@@H]32)C1
inactive: Potency [1] | Potency [2] | Potency [3] | outcome [4] | outcome [14] | outcome [15] | Potency [5] | Potency [6] | outcome [7] | outcome [8] | outcome [9] | Potency [10] | outcome [11] | Potency [12]

C=CC(C)(O)CC/C=C(\C)CCC=C(C)C (stereo not given)
inactive: Potency [1] | outcome [18] | Potency [2] | outcome [19] | Potency [3] | outcome [13] | outcome [4] | Potency [5] | outcome [8] | outcome [9] | outcome [16] | Potency [10] | Potency [17] | outcome [11]

Cn1cnc2c(F)c(Nc3ccc(Br)cc3Cl)c(C(=O)NOCCO)cc21
inactive: Potency [1] | Potency [2] | outcome [19] | outcome [20] | Potency [3] | outcome [13] | outcome [14] | outcome [15] | Potency [5] | Potency [6] | outcome [7] | outcome [8] | outcome [9] | Potency [10] | outcome [11] | Potency [12]

CC(C)(C)c1ccc(OC(=O)c2ccccc2O)cc1
inactive: Potency [1] | Potency [2] | Potency [3] | outcome [13] | outcome [4] | outcome [15] | outcome [7] | outcome [8] | outcome [16] | Potency [10] | Potency [17] | outcome [11]

CCCCOc1cc(C(=O)NCCN(CC)CC)c2ccccc2n1
inactive: Potency [3] | outcome [4] | Potency [5] | Potency [6] | outcome [7] | outcome [8] | Potency [10] | Potency [17] | outcome [11]

O=C1N(c2ccccc2)c2ccccc2C1(Cc1ccncc1)Cc1ccncc1
inactive: Potency [1] | outcome [18] | outcome [19] | outcome [4] | Potency [5] | Potency [6] | outcome [7] | outcome [8] | outcome [16] | Potency [10] | Potency [17] | Potency [12]

CNCCC(Oc1ccccc1OC)c1ccccc1 (stereo not given)
inactive: Potency [1] | outcome [18] | Potency [2] | outcome [19] | Potency [3] | outcome [13] | outcome [4] | outcome [14] | outcome [15] | Potency [5] | Potency [6] | outcome [7] | outcome [8] | outcome [16] | Potency [10] | Potency [17] | outcome [11]

NC(=O)Cc1cccc(C(=O)c2ccccc2)c1N
inactive: Potency [1] | Potency [2] | outcome [20] | Potency [3] | outcome [13] | outcome [14] | outcome [15] | Potency [5] | Potency [6] | outcome [7] | outcome [8] | outcome [16] | Potency [10] | outcome [11] | Potency [12]

CC(C)c1ccccc1
inactive: outcome [20] | Potency [3] | outcome [13] | outcome [15] | Potency [6] | outcome [7] | outcome [8] | Potency [10] | Potency [17] | outcome [11]

CCCCNCCCC
inactive: Potency [1] | outcome [18] | outcome [19] | Potency [3] | outcome [4] | outcome [14] | outcome [15] | Potency [5] | Potency [6] | outcome [7] | outcome [8] | outcome [9] | Potency [10] | outcome [11] | Potency [12]

CC(=O)OC1C2(C)CCC(C2)C1(C)C (stereo not given)
inactive: Potency [1] | outcome [18] | Potency [2] | outcome [19] | outcome [13] | outcome [4] | Potency [5] | Potency [6] | outcome [7] | outcome [8] | outcome [16] | Potency [10] | outcome [11] | Potency [12]

CCCCNc1cc(C(=O)O)cc(S(N)(=O)=O)c1Oc1ccccc1
inactive: Potency [1] | Potency [2] | Potency [3] | outcome [4] | outcome [14] | outcome [15] | Potency [5] | Potency [6] | outcome [7] | outcome [8] | outcome [9] | Potency [10] | outcome [11] | Potency [12]

O=C(O)c1ccccc1Nc1cc(Cl)ccc1C(=O)O
inactive: Potency [3] | outcome [4] | outcome [14] | outcome [15] | outcome [7] | outcome [8] | activity, negative = cytotoxicity [10] -2.84% [at 19 µM] | activity change, negative = inhibition [17] -10.7% [at 19 µM]

O=Cc1ccc(O)c(O)c1O
inactive: outcome [20] | Potency [3] | outcome [13] | outcome [4] | Potency [6] | outcome [7] | outcome [8] | Potency [10] | Potency [17] | outcome [11]

C[C@@H]1CN(c2c(F)c(F)c3c(=O)c(C(=O)O)cn(C4CC4)c3c2F)C[C@H](C)N1
inactive: Potency [1] | outcome [18] | Potency [2] | outcome [19] | Potency [3] | outcome [13] | outcome [4] | outcome [14] | outcome [15] | Potency [5] | Potency [6] | outcome [7] | outcome [8] | activity, negative = cytotoxicity [10] 3.95% [at 19 µM] | viability change, negative = cytotoxic [11] 7.6% [at 15.8 µM] | activation [12] -3.66% [at 15.8 µM]
